A selection: hits, their analogues and other compounds. The true share with any hit is near 6.9%.
VDR inh = vitamin D3 receptor (human) inhibition; P11473; VDR-SRC2-3 peptide fluorescence polarization, 2 h; Potency, µM, for inactives: max response, negative = inhibition, hits mostly inhibitors; 400,000 tested, 0.93% active; AID 504847; note: % is set by controls: 0 for no effect and ±100 for the full control effect
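After 23 nl compound addition and a short centrifugation, plates sat for 2 hours at ambient temperature; polarization of fluorescence then indicated loss of VDR binding to peptide SRC2-3.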
BAZ2B block = BAZ2B (human) inhibition. Q9UIF8. AlphaScreen BAZ2B-H3K14Ac peptide displacement. Potency, µM (titrated, usually from 114 µM), inactives show at the top dose activity change, negative = inhibition, usual class: inhibitors. 360,000 tested, 4.4% active; note: % is set by controls: 0 for no effect and ±100 for the full control effect; nearly all actives have a fitted effect of over 60% in size
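Multi-concentration screen (max 110 uM) measuring displacement of acetylated histone H3 peptide from BAZ2B by AlphaScreen, using 50 nM protein, 50 nM peptide and 10 ug/mL streptavidin donor plus Ni-chelate acceptor beads.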
L3MBTL1 block = blocks human L3MBTL1 | Potency, µM (top dose mostly 57.1 µM), for the others: at the top dose activity, negative = inhibition, usual class: inhibitors | AlphaScreen L3MBTL1–H3K9me1 peptide binding | AID 485360 | 230,000 tested, 0.66% active | Q9Y468; note: % is set by controls: 0 for no effect and ±100 for the full control effect; nearly all actives have a fitted effect of over 60% in size
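AlphaScreen proximity signal between nickel-chelate acceptor and streptavidin donor beads (final 10 ug/mL) reports binding of 50 nM L3MBTL1 to 75 nM biotin-H3 K9me1 peptide; complex incubated with compounds 30 min at room temperature; cefsulodin titration as control.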
HP1b chromo inh = HP1-beta chromodomain-methylated histone interaction inhibition; Potency, µM (top dose mostly 114 µM), for the others: at the top dose activity change, negative = inhibition, actives largely listed as inhibitors; AID 540317; 390,000 tested, 0.56% active; AlphaScreen HP1-beta / biotin-H3K9me3 peptide binding; P83916; note: nearly all actives have a fitted effect of over 70% in size
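AlphaScreen: HP1-beta (50 nM) preformed 30 min with biotin-H3(1-18)K9me3 peptide (50 nM) in PBS pH 7.4, 0.01% Tween-20. Compound added for 30 min at RT, then streptavidin donor/nickel chelate acceptor beads (10 ug/mL) for 30 min.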
PLK1 PBD block = PLK1 (human) polo-box domain binding inhibition; Potency, µM, for the others: max response, negative = inhibition, most hits filed as inhibitors; AID 720504; Plk1 PBD binding of FITC phosphopeptide, fluorescence polarization; 360,000 tested, 2.8% active; P53350; note: series mostly up to about 57 µM; % is set by controls: 0 for no effect and ±100 for the full control effect; nearly all actives have a fitted effect of over 65% in size
JMJD2A Tudor = JMJD2A Tudor domain (human) inhibition; O75164; AlphaScreen JMJD2A-Tudor / H3K4me3 peptide binding; Potency, µM (highest dose often 114 µM), inactives show at the highest dose activity change, negative = inhibition, hits mostly inhibitors; 390,000 tested, 4.4% active; note: % is set by controls: 0 for no effect and ±100 for the full control effect; nearly all actives have a fitted effect of over 50% in size
* = called active by the depositor; ? = inconclusive; · = no result given; [ ] = another dose, or the depositor's remark. Calls come from the whole dose curve; as a rule, active = well fitted curve in the direction sought with a large enough effect; inconclusive = small, poorly fitted or top-dose-only effect, or another doubt; inactive = no such curve, though single readings can be large; an effect the other way counts as inactive or inconclusive. Potency is the fitted concentration of half-maximal effect.

SMILES	VDR inh	BAZ2B block	L3MBTL1 block	HP1b chromo inh	PLK1 PBD block	JMJD2A Tudor
N#CC1=C(S)N(c2ccccc2)C(c2ccc(-c3cc(Cl)ccc3Cl)o2)NC1=O (stereo unspecified)	79.4µM*	50.1µM*	-13.4%	3.9%	?	-31.8%
O=[N+]([O-])c1ccc(N2CCN(S(=O)(=O)Cc3ccccc3)CC2)cc1N1CCOCC1	-5.2%	-5.0%	-2.9%	2.9%	-8.1%	-29.8%
COc1ccc2c(c1)CC(NC(=O)Nc1ccc(NC(C)=O)cc1)CO2 (stereo unspecified)	9.4%	-0.5%	·	30.5%[57 µM]	·	-13.0%
O=S(=O)(NNc1ncc(C(F)(F)F)cc1Cl)c1ccccc1	-22.2%	-8.3%	-7.1%	?	-12.2%	0.708µM*
COc1ccc(C(=O)/C=C/c2ccc(O)cc2)c2c1CC(O)C(C)(C)O2 (stereo unspecified)	2.9%	·	-2.3%	49.9%	4.0%	?
CCOC(=O)c1c(C)oc2nc(C)nc(NC(C)c3ccccc3)c12 (stereo unspecified)	16.8%	4.3%[57.1 µM]	·	20.5%	·	-8.7%
Cc1ccc(NC(=O)COC(=O)Cn2ccc(=O)[nH]c2=O)cc1C	-3.3%	·	4.2%	31.0%	-1.4%	-5.3%
O=C(c1ccco1)c1coc2c1cc(O)c1ccccc12	-21.8%	-20.9%	-11.5%	-1.7%	29.9µM*	?
O=C(O)Cc1cccc(=O)c(O)c1C(=O)O	10.5%	·	·	39.8µM*	?	1.12µM*
CCNc1nc(NC#N)nc(SCC(=O)OCC)n1	0.8%	4.6%	2.4%	35.2%	0.1%	3.6%
Cc1ccc2c(c1)Sc1c(ccc3ccccc13)N2	-17.8%	39.8µM*	-23.0%	?	?	?
CC(=O)N1c2ccc(S(=O)(=O)N3CCCC3)cc2CC1C(=O)NCc1ccccc1F (stereo unspecified)	-9.7%	-1.3%	·	4.0%	-10.8%	-16.0%
CC1(C)CC(=O)C(C=Nc2ccccc2C(=O)O)=C(O)C1	-6.5%	5.1%	-0.2%	46.8%	-8.9%	-22.7%
N#Cc1c(-c2ccco2)nc(SCc2ccc(F)cc2)[nH]c1=O	-9.8%	-8.8%	-16.2%	21.8%	23.8µM*	-18.9%
CCN(CC)S(=O)(=O)c1cccc(C(=O)NCC2CCCCC2)c1	?	1.9%	·	7.8%	23.8µM*	28.2µM*
CCC(=O)Nc1ccc(OCc2cc(C3Nc4ccccc4C(=O)N3Cc3ccccc3)ccc2OC)cc1 (stereo unspecified)	·	·	·	·	·	-35.4%
Cc1nc(CS(=O)(=O)c2ccccc2)cc(N2CCOCC2)n1	-25.7%	5.4%	-5.4%	-7.1%	2.99µM*	?
O=C(CN1CCN(S(=O)(=O)N2CCOCC2)CC1)Nc1cc(Cl)ccc1Cl	-10.0%	-6.4%	·	26.9%	-4.3%	-4.6%
CCn1c(=O)cc(SCC(=O)NCCc2cccc(C)c2)c2ccccc21	0.9%	-14.9%	·	17.8%	·	-10.1%
CSc1nnc(Cn2c(=O)sc3ccccc32)n1-c1ccccc1C	50.1µM*	·	·	0.5%	18.9µM*	?
N#C/C(C(=O)c1ccccc1)=C1/SC=C(N)N1c1ccccc1	·	44.7µM*	?	·	·	·
COc1cc(C(=O)N2CCN(CCCc3ccccc3)CC2)cc(OC)c1OC	-13.9%	·	·	-12.1%	?	20µM*
O=c1cc(-c2ccccc2)c2ccc3c(c2o1)CN(Cc1cccc(Cl)c1)CO3	-5.8%	-1.7%	·	52.3%	·	-18.1%
O=C(Nc1ccncc1)c1ccc2ccccc2c1	-12.9%	7.6%	4.8%	5.7%	-7.8%	-21.9%
N#CN1CCC(NC(=O)c2cccc(F)c2)CC1	·	·	·	·	·	-12.3%
CCCn1c(SCc2nc(-c3ccc(OC)c(OC)c3)no2)nnc1-c1ccccc1	13.4%	-19.7%	·	24.0%	·	-18.1%
Cc1ccc(C)c(Cn2cnc3c(cnn3-c3ccc(F)cc3)c2=O)c1	15.7%	36.3%	·	40.0%	·	5.4%
CCC(C)OC(=O)/C(C#N)=C/c1ccc(-c2ccc(Br)cc2)o1 (stereo unspecified)	-3.8%	-0.3%	·	25.7%	·	-8.5%
